Results filed as inconclusive are left out. Unmarked numbers belong to inactive results. Calls of active or inactive are those of the source. Calls follow the shape of the dose curve; as a rule, active = well fitted cell-killing curve with a large enough effect; inconclusive = small, poorly fitted or top-dose-only effect, or effect the other way; inactive = flat fitted curve, though single readings scatter. Where a SMILES comes first, the peptide text is derived from it. [ ]: non-standard residue; d: D form. pGlu = O=C1CC[C@@H](C(=O)O)N1

The source of these data is PubChem BioAssay (NCATS).

What all share (test): Primary qHTS to identify gynecologic anti-cancer compounds using libraries of approved drugs and bioactive compounds (AID 1345084); also: nearly all actives have a fitted effect of over 55% in size
Holding throughout (details): Gynecologic cancer cell panel viability, ATPlite luminescence, 48 h; series mostly up to 57.5 µM
For orientation: Quantitative high-throughput screening tests each substance at several concentrations.

The test system of assay [1] is PA-1. In short, it runs like this:
(§1)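 Five-point cytotoxicity, 48 h drug exposure at 37 C, 5% CO2, on cells seeded 16 h beforehand. ATP content read by ATPlite luminescence.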

Assay [2] relates to SKOV3. The gist of the method:
as §1

The test system of assay [3] is Tov-21-G. The gist of the method: as §1
Assay [4] deals with Tov112D. In short, it runs like this:
as §1
Potency is read from the fitted curve at half-maximal effect.

For the molecule `Oc1cccc2[nH]ccc12`, the Potency result in assay [1], in assay [2], in assay [3] and in assay [4] was “inactive” throughout.
On to `CCCc1ccc(OCC(=O)N2CCN(C(=O)COc3ccc(CCC)cc3OC)CC2)c(OC)c1`, for which the Potency result in assay [1], in assay [2], in assay [3] and in assay [4] was “inactive” in each case.
`CC(=O)N[C@@H](CO)C(=O)N[C@@H](CC(=O)O)C(=O)N[C@@H](CCCCN)C(=O)N1CCC[C@H]1C(=O)O` (Ac-SDKP-OH): the Potency entry in assay [1], in assay [2], in assay [3] and in assay [4] was “inactive” each time.
As for `CCn1ccc(NS(=O)(=O)c2ccc(N)cc2)nc1=O`, the Potency entry in assay [1], in assay [2], in assay [3] and in assay [4] was “inactive” in each case.
On to `O=[N+]([O-])c1cncn1CCN1CCOCC1`, for which the Potency entry in assay [1], in assay [2], in assay [3] and in assay [4] was “inactive” throughout.
For the molecule `COC(=O)c1cc(Cl)ccc1NS(=O)(=O)C(F)(F)F`, the Potency entry in assay [1] and in assay [2] was “inactive” each time.
Regarding `Brc1ccc([C@H]2CN3CCSC3=N2)cc1`, the Potency result in assay [1], in assay [2], in assay [3] and in assay [4] was “inactive” throughout.
`CCC(=O)O[C@H]1[C@H](O[C@@H]2[C@@H](C)[C@H](O[C@H]3C[C@@](C)(OC)[C@@H](O)[C@H](C)O3)[C@@H](C)C(=O)O[C@H](CC)[C@@](C)(O)[C@H](O)[C@@H](C)C(=O)[C@H](C)C[C@@]2(C)O)O[C@H](C)C[C@@H]1N(C)C`: the Potency result in assay [1], in assay [2], in assay [3] and in assay [4] was “inactive” each time.
As to `CCC1(c2cnc[nH]2)Cc2ccccc2C1`, the Potency result in assay [1], in assay [2], in assay [3] and in assay [4] was “inactive” in each case.
Consider `COCCc1ccc(OCC2CO2)cc1` (stereo not drawn), for which the Potency result in assay [1], in assay [2], in assay [3] and in assay [4] was “inactive” each time.
In the case of `CN(C)CCN1CCN(c2cccc(Cl)c2)C1=O`, the Potency entry in assay [1], in assay [2], in assay [3] and in assay [4] was “inactive” throughout.
As to `COc1ccccc1N1CCN(CC(O)COc2cc(OC)c(OC)c(OC)c2)CC1` (stereo not drawn), the Potency result in assay [1], in assay [2], in assay [3] and in assay [4] was “inactive” each time.
With `O=C(O)Cn1cnnn1`, the Potency result in assay [1], in assay [2], in assay [3] and in assay [4] was “inactive” in each case.
Regarding `CCCCOCCOC(=O)c1cccnc1`, the Potency result in assay [1], in assay [2], in assay [3] and in assay [4] was “inactive” each time.
For `COC(=O)c1cc(Cl)ccc1OC`, the Potency entry in assay [1], in assay [2], in assay [3] and in assay [4] was “inactive” in each case.
Consider `Cc1coc2ccccc2c1=O`, for which the Potency result in assay [1], in assay [2], in assay [3] and in assay [4] was “inactive” throughout.
With `Cc1nc(N)nc(N)c1-c1ccc(Cl)c(Cl)c1`, the Potency in assay [1] was 3.16 µM (active); in assay [3], 0.794 µM (active); in assay [4], 3.55 µM (active). In addition, the Potency entry in assay [2] is “inactive”.
Take `Clc1ccc2c(c1)Nc1ccccc1S2`: the Potency result in assay [1], in assay [2], in assay [3] and in assay [4] was “inactive” in each case.
As to `O=C1CC2(CCCC2)CC(=O)N1`, the Potency entry in assay [1], in assay [2], in assay [3] and in assay [4] was “inactive” throughout.
For `CCS(=O)(=O)c1ccc(OC)c(C(=O)OC)c1`, the Potency entry in assay [1], in assay [2], in assay [3] and in assay [4] was “inactive” in each case.
On to `OC1(c2ccc(Cl)cc2)CCNCC1`, for which the Potency entry in assay [1], in assay [2], in assay [3] and in assay [4] was “inactive” in each case.
Take `O=C1CC(c2ccc(Cl)cc2)CC(=O)N1`: the Potency result in assay [1], in assay [2], in assay [3] and in assay [4] was “inactive” throughout.
For the molecule `CCNC(=O)[C@@H]1CCCN1C(=O)[C@H](CCCN=C(N)N)NC(=O)[C@H](CC(C)C)NC(=O)CNC(=O)[C@H](Cc1ccc(O)cc1)NC(=O)[C@H](CO)NC(=O)[C@H](Cc1c[nH]c2ccccc12)NC(=O)[C@H](Cc1cnc[nH]1)NC(=O)[C@@H]1CCC(=O)N1` ([pGlu]HWSYGLRP-NHEt), the Potency result in assay [1], in assay [2], in assay [3] and in assay [4] was “inactive” in each case.
Take `Cc1[nH]cnc1-c1ccc(Cl)cc1`: the Potency entry in assay [1], in assay [2], in assay [3] and in assay [4] was “inactive” in each case.
Consider `O=C(O)C(=O)Nc1cccc(-c2nn[nH]n2)c1`, for which the Potency result in assay [1], in assay [2], in assay [3] and in assay [4] was “inactive” each time.
With `CCCC(=O)Nc1ccc(O)c(C(C)=O)c1`, the Potency entry in assay [1], in assay [2], in assay [3] and in assay [4] was “inactive” throughout.
Regarding `CCCCCCOC(=O)NC(=N)c1ccc(NCc2nc3cc(C(=O)N(CCC(=O)OCC)c4ccccn4)ccc3n2C)cc1`, the Potency result in assay [1], in assay [2], in assay [3] and in assay [4] was “inactive” throughout.
For the molecule `Nc1nc(=O)n([C@@H]2O[C@H](CO)[C@@H](O)[C@@H]2F)cc1I`, the Potency entry in assay [1], in assay [2], in assay [3] and in assay [4] was “inactive” throughout.
For `NS(=O)(=O)c1cc(C(=O)NN2C[C@H]3[C@H]4CCC(C4)[C@H]3C2)ccc1Cl`, the Potency entry in assay [1], in assay [2], in assay [3] and in assay [4] was “inactive” in each case.
In the case of `O=C(CCCl)NCc1ccccc1`, the Potency entry in assay [1], in assay [2], in assay [3] and in assay [4] was “inactive” in each case.
